Reference: the supplement of paper PMC6992640

Key:
Assay in all cases: cell viability of combination (% of vehicle); higher = less cytotoxic
Conditions in all cases: 1 µM; 72 h; partner dose: 10 nM
HCI01 = test system: HCI01 (cells of a triple-negative basal-like breast cancer xenograft)
Procedure: (§1)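 PDX cells were treated for 72 h with each drug at 1 µM plus afatinib (10 nM; 1 µM for WHIM30). Luciferase viability is expressed as percent of vehicle.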

UCD52 = test system: UCD52 (cells of a triple-negative basal-like breast cancer xenograft)
Procedure: as §1

WHIM2 = test system: WHIM2 (cells of a triple-negative basal-like breast cancer xenograft)
Procedure: as §1

SMILES	cell viability of combination (HCI01)	cell viability of combination (UCD52)	cell viability of combination (WHIM2)
COc1ccccc1OCCNCC(O)COc1cccc2[nH]c3ccccc3c12 (configuration not stated) [Carvedilol] + CN(C)C/C=C/C(=O)Nc1cc2c(Nc3ccc(F)c(Cl)c3)ncnc2cc1O[C@H]1CCOC1 [Afatinib]	48.7	59.2	41.1
CC(C)C[C@H](NC(=O)[C@H](Cc1ccccc1)NC(=O)c1cnccn1)B(O)O [Bortezomib] + CN(C)C/C=C/C(=O)Nc1cc2c(Nc3ccc(F)c(Cl)c3)ncnc2cc1O[C@H]1CCOC1 [Afatinib]	22.5	15.1	14.4
CNC(=O)c1cc(Oc2ccc(NC(=O)Nc3ccc(Cl)c(C(F)(F)F)c3)cc2)ccn1.Cc1ccc(S(=O)(=O)O)cc1 [Sorafenib Tosylate] + CN(C)C/C=C/C(=O)Nc1cc2c(Nc3ccc(F)c(Cl)c3)ncnc2cc1O[C@H]1CCOC1 [Afatinib]	46.6	42.3	42.4
Clc1ccc(COC(Cn2ccnc2)c2ccc(Cl)cc2Cl)c(Cl)c1.O=[N+]([O-])O (configuration not stated) [Miconazole Nitrate] + CN(C)C/C=C/C(=O)Nc1cc2c(Nc3ccc(F)c(Cl)c3)ncnc2cc1O[C@H]1CCOC1 [Afatinib]	63.9	76.3	52.2
CC1(C)CCC(c2ccc(Cl)cc2)=C(CN2CCN(c3ccc(C(=O)NS(=O)(=O)c4ccc(NC(CCN5CCOCC5)CSc5ccccc5)c(S(=O)(=O)C(F)(F)F)c4)cc3)CC2)C1 (configuration not stated) [ABT-263 (Navitoclax)] + CN(C)C/C=C/C(=O)Nc1cc2c(Nc3ccc(F)c(Cl)c3)ncnc2cc1O[C@H]1CCOC1 [Afatinib]	33	38	29.5
CN(C)c1ccc(C(=C2C=CC(=[N+](C)C)C=C2)c2ccc(N(C)C)cc2)cc1.[Cl-] [Crystal Violet] + CN(C)C/C=C/C(=O)Nc1cc2c(Nc3ccc(F)c(Cl)c3)ncnc2cc1O[C@H]1CCOC1 [Afatinib]	45	41	28.4
N.N.O=C([O-])C1(C(=O)[O-])CCC1.[Pt+2] [Carboplatin] + CN(C)C/C=C/C(=O)Nc1cc2c(Nc3ccc(F)c(Cl)c3)ncnc2cc1O[C@H]1CCOC1 [Afatinib]	60.1	68.6	53.1
CNCCCC12CCC(c3ccccc31)c1ccccc12.Cl [Maprotiline HCl] + CN(C)C/C=C/C(=O)Nc1cc2c(Nc3ccc(F)c(Cl)c3)ncnc2cc1O[C@H]1CCOC1 [Afatinib]	55.1	61.4	46
O=C(NN=Cc1ccc([N+](=O)[O-])o1)c1ccc(O)cc1 [Nifuroxazide] + CN(C)C/C=C/C(=O)Nc1cc2c(Nc3ccc(F)c(Cl)c3)ncnc2cc1O[C@H]1CCOC1 [Afatinib]	50.8	79.4	48.8
COc1cc(C(=O)O)ccc1NC(=O)C1NC(CC(C)(C)C)C(C#N)(c2ccc(Cl)cc2F)C1c1cccc(Cl)c1F (configuration not stated) + CN(C)C/C=C/C(=O)Nc1cc2c(Nc3ccc(F)c(Cl)c3)ncnc2cc1O[C@H]1CCOC1 [Afatinib]	49.1	60.4	44.7
COC1=C(OC)C(=O)C(CCCCCCCCCCO)=C(C)C1=O [Idebenone] + CN(C)C/C=C/C(=O)Nc1cc2c(Nc3ccc(F)c(Cl)c3)ncnc2cc1O[C@H]1CCOC1 [Afatinib]	58.8	–	50.1
CC(CCC(=O)O)C1CCC2C3CCC4CC(O)CCC4(C)C3CCC12C (configuration not stated) [Lithocholic Acid] + CN(C)C/C=C/C(=O)Nc1cc2c(Nc3ccc(F)c(Cl)c3)ncnc2cc1O[C@H]1CCOC1 [Afatinib]	45.1	52.6	40.5
Cc1ccc(-n2[nH]c(C)c(NN=C3C=CC=C(c4cccc(C(=O)O)c4)C3=O)c2=O)cc1C [Eltrombopag] + CN(C)C/C=C/C(=O)Nc1cc2c(Nc3ccc(F)c(Cl)c3)ncnc2cc1O[C@H]1CCOC1 [Afatinib]	52.9	77.1	48.5
O=C(O)CO.[NH2-].[NH2-].[Pt+2] [Nedaplatin] + CN(C)C/C=C/C(=O)Nc1cc2c(Nc3ccc(F)c(Cl)c3)ncnc2cc1O[C@H]1CCOC1 [Afatinib]	49.9	82.6	48.5
COCCn1c2c([n+](Cc3cnccn3)c1C)C(=O)c1ccccc1C2=O.[Br-] + CN(C)C/C=C/C(=O)Nc1cc2c(Nc3ccc(F)c(Cl)c3)ncnc2cc1O[C@H]1CCOC1 [Afatinib]	18.3	15.2	11.8
CC(C)(C)c1ccc(C(O)CCCN2CCC(C(O)(c3ccccc3)c3ccccc3)CC2)cc1 (configuration not stated) [Terfenadine] + CN(C)C/C=C/C(=O)Nc1cc2c(Nc3ccc(F)c(Cl)c3)ncnc2cc1O[C@H]1CCOC1 [Afatinib]	52.8	59.1	51.1
Nc1c(CC(=O)[O-])cccc1C(=O)c1ccccc1.O.[Na+] [Amfenac Sodium Monohydrate] + CN(C)C/C=C/C(=O)Nc1cc2c(Nc3ccc(F)c(Cl)c3)ncnc2cc1O[C@H]1CCOC1 [Afatinib]	54.7	76.3	47.6
C=C1C(=CC=C2CCCC3(C)C2CCC3C(C)C=CC(C)C(C)C)CC(O)CC1O (configuration not stated) [Doxercalciferol] + CN(C)C/C=C/C(=O)Nc1cc2c(Nc3ccc(F)c(Cl)c3)ncnc2cc1O[C@H]1CCOC1 [Afatinib]	44.8	47.6	37.1
CCc1c(Cl)c(O)c(Cl)c(O)c1C(=O)OC1C(C)OC(OCC2=CC=CCC(O)C(C)=CC(CC)C(OC3OC(C)(C)C(OC(=O)C(C)C)C(O)C3O)C(C)=CC(C)=CCC(C(C)O)OC2=O)C(OC)C1O (configuration not stated) [Fidaxomicin] + CN(C)C/C=C/C(=O)Nc1cc2c(Nc3ccc(F)c(Cl)c3)ncnc2cc1O[C@H]1CCOC1 [Afatinib]	56.2	81.9	51.9
CC(C)c1nc(N(C)S(C)(=O)=O)nc(-c2ccc(F)cc2)c1C=CC(O)CC(O)CC(=O)[O-].CC(C)c1nc(N(C)S(C)(=O)=O)nc(-c2ccc(F)cc2)c1C=CC(O)CC(O)CC(=O)[O-].[Ca+2] (configuration not stated) [Rosuvastatin Calcium] + CN(C)C/C=C/C(=O)Nc1cc2c(Nc3ccc(F)c(Cl)c3)ncnc2cc1O[C@H]1CCOC1 [Afatinib]	51.4	55.2	44.2
CN(C)CC=CC(=O)Nc1cc2c(Nc3ccc(F)c(Cl)c3)ncnc2cc1OC1CCOC1.O=C(O)C=CC(=O)O.O=C(O)C=CC(=O)O (configuration not stated) [Afatinib dimaleate] + CN(C)C/C=C/C(=O)Nc1cc2c(Nc3ccc(F)c(Cl)c3)ncnc2cc1O[C@H]1CCOC1 [Afatinib]	50.8	24.5	35.4
C=CC(=O)Nc1cc(Nc2nccc(-c3cn(C)c4ccccc34)n2)c(OC)cc1N(C)CCN(C)C + CN(C)C/C=C/C(=O)Nc1cc2c(Nc3ccc(F)c(Cl)c3)ncnc2cc1O[C@H]1CCOC1 [Afatinib]	40	50.2	34.9
CC(NCCCc1cccc(C(F)(F)F)c1)c1cccc2ccccc12 (configuration not stated) [Cinacalcet] + CN(C)C/C=C/C(=O)Nc1cc2c(Nc3ccc(F)c(Cl)c3)ncnc2cc1O[C@H]1CCOC1 [Afatinib]	51.6	59.9	46.1
COC(=O)NC(C(=O)NC(Cc1ccccc1)C(O)CN(Cc1ccc(-c2ccccn2)cc1)NC(=O)C(NC(=O)OC)C(C)(C)C)C(C)(C)C (configuration not stated) [Atazanavir] + CN(C)C/C=C/C(=O)Nc1cc2c(Nc3ccc(F)c(Cl)c3)ncnc2cc1O[C@H]1CCOC1 [Afatinib]	48.8	56.9	54
Cc1ccc(C(=O)N(CCCN)C(c2nc3cc(Cl)ccc3c(=O)n2Cc2ccccc2)C(C)C)cc1 (configuration not stated) + CN(C)C/C=C/C(=O)Nc1cc2c(Nc3ccc(F)c(Cl)c3)ncnc2cc1O[C@H]1CCOC1 [Afatinib]	50.5	36	35.8
Cc1cc(Nc2ncc(Cl)c(Nc3ccccc3S(=O)(=O)C(C)C)n2)c(OC(C)C)cc1C1CCNCC1 + CN(C)C/C=C/C(=O)Nc1cc2c(Nc3ccc(F)c(Cl)c3)ncnc2cc1O[C@H]1CCOC1 [Afatinib]	44.4	28.7	36.7
